Where “and” joins values, the source holds several entries; their conditions need not be identical. Identical values can stand only once. Compounds without any hit were thinned out: in the full panel of roughly 83,000, 20% have a hit.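 The endpoint reported here, percent growth, reads 100 for growth as untreated, 0 for no net growth and -100 for all cells dead.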 Values without a mark were called inactive. Calls of active or inactive are those of the source. How the source made its calls: active means growth percent below 10; inactive means the rest.
System: MDA-MB-468 breast
Assay: NCI-60 one-dose screen, 48 h (100 = growth as untreated, 0 = no growth, -100 = all killed)
Details: 10 µM unless noted

Row | SMILES | growth
1 | O=C(NNc1nc2cc(F)ccc2n2c(CO)ccc12)c1cnccn1 | -14% (active)
2 | COC(=O)[C@@H]1CC[C@]2(C)[C@H](CC[C@@H]3O[C@@]32C)[C@@]1(C)CC(=O)c1ccoc1 | 95.7%
3 | CN(C)c1ccc([C@@H](C(=O)Nc2cccc([N+](=O)[O-])c2)N(C(=O)c2cc3ccccc3[nH]2)c2cccc([N+](=O)[O-])c2)cc1 | 97.8%
4 | Cc1ccccc1-n1nnc(C(=O)Nc2nc(-c3ccccc3)c(-c3ccccc3)s2)c1C | 61.9% [50 µM]
5 | Cc1nc2scc(-c3ccc(Cl)cc3)n2c(=O)c1CCN1CCOCC1 | 112%
6 | COc1ccc(OC)c(/C=C2\Oc3cc(OCCCN4CCCC4)ccc3C2=O)c1 | 77.7%
7 | CCOC(=O)c1ccccc1SC(C[N+](=O)[O-])c1ccccc1 (stereo unspecified) | 63.7%
8 | CCCCCCCC/C=C\CCCCCCCCOc1ccccc1CCOP(=O)(O)OCC[N+](C)(C)C | 61.9%
9 | COc1ccc(-c2nnc(SCC(=O)Nc3ccc(C(=O)/C=C/c4ccccc4)cc3)n2-c2ccccc2)cc1OC | 94.8%
10 | O=C(NC(Cc1cn(Cc2ccccc2)cn1)C(=O)O)OCC1c2ccccc2-c2ccccc21 (stereo unspecified) | 107%
11 | Cc1ccc(C(=O)N2C/C(=C/c3ccc(F)cc3)C(=O)/C(=C/c3ccc(F)cc3)C2)cc1 | 79.5%
12 | Oc1ccc2ccccc2c1C1NN=C(c2ccccc2)S1 (stereo unspecified) | 3.89% (active)
13 | CC1O[C@@H](OC2[C@H](OC(=O)/C=C/c3ccc(O)c(O)c3)C(COC3O[C@H](C)C(O)C(O)[C@@H]3O)O[C@@H](OCCc3ccc(O)c(O)c3)[C@H]2O)[C@@H](O)C(O)[C@H]1O (stereo partly specified) | 106%
14 | COC(=O)[C@H]1Cc2c([nH]c3ccccc23)[C@H](c2ccc3c(c2)OCO3)N1 | 102%
15 | Oc1[nH]c2ccccc2c1/C=c1/ccc2c(c1)N=C(c1ccc(C(F)(F)F)cc1)N=2 | 43.6%
16 | O=C1Nc2ccccc2C12CC(c1ccc(Cl)cc1)=NN2 (stereo unspecified) | 110%
17 | CCOC(=O)N[C@H]1CCc2cc(OC)c(OC)c(OC)c2-c2ccc(SC)c(=O)cc21 | -36.8% (active)
18 | Cn1c(-c2ccccc2)cc(=O)n1-c1ccccc1 | 105%

Row | SMILES | growth
19 | CCN(CC)CCCNc1cccc2c(SCc3ccccc3)ccnc12 | 88.3%
20 | Cn1c(=O)c2c(nc(N3CCCC3)n2C)n(C)c1=O | 99.5%
21 | CCN(CC)c1ccc(/C=N/NC(=O)CSc2nc3ccccc3c(=O)n2CCc2ccc(S(N)(=O)=O)cc2)c(O)c1 | -7.72% (active)
22 | CN(C)/N=C/c1ccccc1O | 97.8%
23 | NCCCN(CCCN)CCCNCc1c2ccccc2c(CNCCCN(CCCN)CCCN)c2ccccc12 | 83.4%
24 | CCOC(=O)c1ccc2n1CCCc1cnc(NC(C)=O)nc1-2 | 96.1%
25 | Cc1nc2c(=O)[nH]c(=S)[nH]c2[nH]c1=O | 107% and 111%
26 | Nc1ccc(-c2ccc(-c3ccccc3N)c3[nH]c4ccccc4c23)cc1 | -5.32% (active)
27 | O=C(CC(SCc1ccccc1)c1ccccc1)c1ccccc1 (stereo unspecified) | 84.9%
28 | CN(C)CCCC1(c2ccc(F)cc2)OCc2cc(-c3cccc4[nH]ccc34)ccc21 (stereo unspecified) | -34.5% (active)
29 | CC(C)(C)OC(=O)N1CCc2c(sc3ncnc(N/N=C/c4ccc(Br)cc4)c23)C1 | 24.9%
30 | COc1c(CNC(=O)CCl)cc2[nH]c(C)cc2c1CNC(=O)CCl | 53.4%
31 | CCN(C(=O)N1CCN(c2cc3c(cc2F)c(=O)c(C(=O)O)cn3C2CC2)CC1)c1nc(-c2ccc(Cl)cc2)cs1 | -2.66% (active)
32 | O=C1/C(=C/c2ccc(Cl)cc2)SC(=S)N1CCc1ccc(O)cc1 | 73.1%
33 | Clc1ccc(Sc2nc(NC3CC3)nc(Sc3ccc(Cl)cc3)n2)cc1 | 91.2%
34 | C=C(C)[C@@H]1CC[C@]2(c3nnc(-c4ccncc4)o3)CC[C@]3(C)[C@H](CC[C@@H]4[C@@]5(C)CCC(=O)NC(C)(C)[C@@H]5CC[C@]43C)[C@@H]12 | 92.7%
35 | Cc1nc(NC(=O)N2CCC[C@H]2C(N)=O)sc1-c1ccnc(C(C)(C)C(F)(F)F)c1 | 6.59% (active)
36 | Cc1ccc(C)c(NC(=O)c2sc3c(=O)[nH]cnc3c2C)c1 | 67.2%
